Test results: PubChem BioAssay (Tox21)
Inconclusive results are not listed. Active and inactive are the calls of the source. Calls follow the shape of the full dose curve.

assay: qHTS assay to identify small molecule agonists of H2AX - cell viability counter screen (AID 1224847); conditions: CHO-K1 viability, CellTiter-Glo luminescence, 3 h; series mostly up to 154 µM; activity change, negative = cytotoxicity: at the top concentration; also: top concentration of the series differs between compounds; nearly all actives have a fitted effect of over 30% in size
Excerpt: National Center for Advancing Translational Sciences [NCATS]
NIH Chemical Genomics Center [NCGC]
U.S. Environmental Protection Agency [EPA]
National Institutes of Environmental Health Sciences [NIEHS]
National Toxicology Program [NTP]
U.S. Food and Drug Administration [FDA]
HTRF phospho-H2AX (Ser139) assay (Cisbio Bioassays, US) enables the quantitative detection of the histone variant H2AX when phosphorylated on serine 139. When double-stranded DNA breaks, either by ionizing radiation or endogenous physiological processes, H2AX becomes phosphorylated at Ser139. This phospho-Ser139 serves as a sensitive biomarker for the detection of such breaks, localizing the site of DNA repair. So, HTRF phospho-H2AX Ser139 is a pertinent assay to study genome stability, the cell cycle, DNA repair, and it serves as a biomarker for cancer, and to understand aging. Wild type CHO-K1 cells were used to identify the inducers of Phospho-H2AX Ser 139 from the Tox21 compound collections. Also cytotoxicity of the Tox21 10K compound library against the CHO-K1 cell line was tested by measuring the cell viability using CellTiter-Glo assay (Promega, Madison, WI).
Tox21 Assay Protocol Summary:
The CHO-K1 cells suspended in culture medium containing 10% FBS were dispensed at 1000 cells/ 3 ul/well in 1536-well white wall/solid bottom plates (Greiner Bio-One North America, NC) using a Multidrop Combi (Thermo Fisher Scientific Inc., Waltham, MA). After the assay plates were incubated at 37C overnight, 23 nl of compounds at 15 concentrations (from 5-48 columns) or positive control (from 1 to 4 columns) were transferred to the assay plates using a Pintool station (Wako, San Diego, CA) into each well resulting in a final DMSO concentration of 0.76%. After 3hr incubation at 37C, 3 uL/well CellTiter-Glo luminescent cell viability reagent (Promega Corporation, Madison, WI) was added using a Flying Reagent Dispenser (FRD) (Aurora Discovery, CA). After incubation at room temperature for 30 min, the luminescence intensity was read using a ViewLux plate reader (PerkinElmer, Waltham, MA).
% is scaled to controls: 0 for no effect and ±100 for the full control effect.

Compound | activity change, negative = cytotoxicity
CCCCCCC/C=C/C=O | 1.7% (inactive)
OCC(O)c1ccccc1 (stereo not given) | -8.5% (inactive)
FC(F)(Cl)C(F)(Cl)Cl | -1.2% (inactive)
O=[N+]([O-])c1ccc(Cl)cc1Cl | 1.61% (inactive)
CC(CN=Cc1ccccc1O)N=Cc1ccccc1O (stereo not given) | 0.21% (inactive)
CC(=O)Nc1cccc(N)c1 | -3.01% (inactive)
CCCC1CCOC(C)S1 (stereo not given) | 0.973% (inactive)
Cc1c(-c2cccnc2)c2ccccc2n1CCCCC(=O)O | 3.26% (inactive)
CCOc1ccc2c(c1)C(C)CC(C)(C)N2 (stereo not given) | -12.2% (inactive)
CCc1ccc(C(=O)C(C)CN2CCCCC2)cc1 (stereo not given) | -2.39% [at 70.9 µM] (inactive)
O=C(O)c1cc(C(=O)O)c(C(=O)O)cc1C(=O)O | -1.26% (inactive)
O=C(O)c1ccc2cc(O)ccc2c1 | -0.0766% (inactive)
C=CC(=O)OCCCCCCCCCC | 3.37% (inactive)
C=Cc1ccc(C=C)cc1 | 0.703% (inactive)
Cc1c(Nc2ncccc2C(=O)O)cccc1C(F)(F)F | 2.79% [at 70.9 µM] (inactive)
Nc1ccc(F)cc1F | 0.396% (inactive)
CC(C)(C)c1ccc(CCC=O)cc1 | -7.65% (inactive)
Clc1nc2ccccc2nc1Cl | 2.49% (inactive)
COc1ccnc2c1CCCCC2S(=O)c1nc2ccccc2[nH]1 (stereo not given) | 6.67% [at 70.9 µM] (inactive)
O=C(O)c1cccc(C(=O)O)c1C(=O)O | -0.256% (inactive)

Compound | activity change, negative = cytotoxicity
CC(=O)S[C@H](C(=O)N[C@H]1Cc2ccccc2[C@H]2CCC[C@@H](C(=O)O)N2C1=O)C(C)C | 2% (inactive)
CC(C)=CCC[C@H](C)CCO | 1.77% (inactive)
CCCCCCCCCC(C)C=O (stereo not given) | -0.112% (inactive)
N#Cc1ccc(CC(=O)c2cccc(C(F)(F)F)c2)cc1 | -3.81% (inactive)
CCCCCCCCS | 1.16% (inactive)
CCC(=O)O[C@@H]1C[C@H]2CC[C@]1(C)C2(C)C | 3.84% (inactive)
CCC[Si](OC)(OC)OC | 2.26% (inactive)
NC(=O)c1ccccc1 | 1.88% (inactive)
CC(CCl)OC(C)CCl (stereo not given) | 3.1% (inactive)
CC1(C)C(=O)NC(=O)N1CO | 0.504% (inactive)
Clc1cccc(C(c2ccc3nc[nH]c3c2)n2ccnc2)c1 (stereo not given) | 2.78% [at 70.9 µM] (inactive)
CC(C)(Cc1c[nH]c2ccccc12)NCC(O)COc1ccccc1C#N (stereo not given) | -0.754% [at 70.9 µM] (inactive)
Nc1cccc2c(=O)[nH][nH]c(=O)c12 | -11.7% (inactive)
Cc1cc(C)n(CO)n1 | 2.81% (inactive)
CCC1=C(C)CN(C(=O)NCCc2ccc(S(=O)(=O)NC(=O)NC3CCC(C)CC3)cc2)C1=O (stereo not given) | 3.91% [at 70.9 µM] (inactive)
O=C(O)c1cccnc1Nc1cccc(C(F)(F)F)c1 | 11.6% [at 70.9 µM] (inactive)
COc1cccc([C@H](O)C2CCN(CCc3ccc(F)cc3)CC2)c1OC | -4.54% (inactive)
Cc1c(Cl)cccc1Nc1ccccc1C(=O)O | -0.203% [at 70.9 µM] (inactive)
C[C@@H](O)[C@H]1C(=O)N2C(C(=O)O)=C(S[C@@H]3CN[C@H](CNS(N)(=O)=O)C3)[C@H](C)[C@H]12 | 3.64% [at 70.9 µM] (inactive)
COc1ccc(/C=C/c2cc(OC)cc(=O)o2)cc1 | -10.6% [at 70.9 µM] (inactive)
